Screens from PubChem BioAssay.
miR-21 reporter – qHTS Assay for Modulators of miRNAs and/orActivators of miR-21 | Potency, µM (top dose mostly 38.3 µM), for the others: at the highest dose activity change, positive = activation, hits mostly activators | 340,000 tested, under 10 active | HeLa miR-21 FLuc reporter, luciferase, 48 h;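 note: % of control where 0% means no effect; miR-21 action dims this reporter so a rising signal means less miR-21 action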
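Using DMEM plus 10% FBS, HeLa miR-21-FLuc cells are incubated with test compounds (final up to about 40uM) for 48 hours; firefly luciferase signal is then imaged following reagent-mediated lysis.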
JMJD2E inh – qHTS Assay for Inhibitors of Human Jumonji Domain Containing 2E (JMJD2E); JMJD2E catalytic domain, FDH-coupled NADH fluorescence (FDH is formaldehyde dehydrogenase); Potency, µM (top dose mostly 57.1 µM), for the others: at the highest dose activity change, negative = inhibition, hits mostly inhibitors; Lysine-specific demethylase 4E (Homo sapiens), B2RXH2; 230,000 compounds, 1.6% hits; AID 2147, 2009; active = well fitted inhibition curve with a large enough effect, not every such curve was filed as active; inconclusive = small, poorly fitted or top-dose-only effect, or another doubt; inactive = no such curve, though single readings can be large or run the other way;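 note: potency is the fitted concentration of half-maximal effect; 0% = wells with enzyme and -100% = buffer wells without enzyme; nearly all actives have a fitted effect of over 50% in size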
Target sequence (B2RXH2 1-337 limits assumed): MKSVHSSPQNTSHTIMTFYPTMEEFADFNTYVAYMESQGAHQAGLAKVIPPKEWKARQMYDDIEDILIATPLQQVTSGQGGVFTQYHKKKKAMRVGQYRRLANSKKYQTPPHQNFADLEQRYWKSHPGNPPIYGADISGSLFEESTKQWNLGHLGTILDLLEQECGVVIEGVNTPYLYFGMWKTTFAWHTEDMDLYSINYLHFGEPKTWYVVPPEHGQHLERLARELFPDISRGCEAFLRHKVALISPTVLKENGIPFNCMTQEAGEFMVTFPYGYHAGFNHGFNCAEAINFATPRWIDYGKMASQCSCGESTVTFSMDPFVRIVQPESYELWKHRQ
ALDH1A1 inh – qHTS Assay for Inhibitors of Aldehyde Dehydrogenase 1 (ALDH1A1) | Aldehyde dehydrogenase 1A1 (Homo sapiens), P00352 | Purified ALDH1A1, NADH fluorescence, propionaldehyde substrate | Potency, µM (series often up to 75.3 µM), for inactives: at the highest dose activity, negative = inhibition, usual class: inhibitors | 220,000 compounds, 7.3% hits | AID 1030, 2008; active = well fitted inhibition curve with a large enough effect, not every such curve was filed as active; inconclusive = small, poorly fitted or top-dose-only effect, or another doubt; inactive = no such curve, though single readings can be large or run the other way;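 note: potency is the fitted concentration of half-maximal effect; plate controls were no enzyme wells and a reference inhibitor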
Sfp PPTase inh – qHTS Assay for Inhibitors of Bacillus subtilis Sfp phosphopantetheinyl transferase (PPTase); 4'-phosphopantetheinyl transferase ffp (Bacillus subtilis), Q9F4F7; Biochemical Sfp PPTase activity, qHTS; Potency, µM, inactives show largest response in the series, negative = inhibition, usual class: inhibitors; 310,000 compounds, 3.5% hits;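 note: the enzyme is Sfp with the accession as filed and its product quenches rhodamine fluorescence; potency is the fitted concentration of half-maximal effect; 0% = enzyme reaction without inhibitor and -100% = no enzyme wells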
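After 15 min at room temperature with compound, 15 nM Sfp received 5 uM rhodamine-CoA plus 12.5 uM BHQ-2-ybbR (50 mM Hepes pH 7.6, 10 mM MgCl2). Rate came from the fluorescence difference over 30 min, ex 525/em 598 nm.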
G9a inh – qHTS Assay for Inhibitors of Histone Lysine Methyltransferase G9a; G9a H3K9 monomethylation, AlphaScreen, 2 h; Potency, µM (titrated, usually from 102 µM), for inactives: at the top dose activity, negative = inhibition, most hits filed as inhibitors; AID 504332, 2011; 350,000 compounds, 8.8% hits; Histone-lysine N-methyltransferase EHMT2 (Homo sapiens), Q96KQ7; note: potency is the fitted concentration of half-maximal effect; % is set by controls: 0 for no effect and ±100 for the full control effect; nearly all actives have a fitted effect of over 75% in size
Target sequence (Q96KQ7 913-1193 limits assumed): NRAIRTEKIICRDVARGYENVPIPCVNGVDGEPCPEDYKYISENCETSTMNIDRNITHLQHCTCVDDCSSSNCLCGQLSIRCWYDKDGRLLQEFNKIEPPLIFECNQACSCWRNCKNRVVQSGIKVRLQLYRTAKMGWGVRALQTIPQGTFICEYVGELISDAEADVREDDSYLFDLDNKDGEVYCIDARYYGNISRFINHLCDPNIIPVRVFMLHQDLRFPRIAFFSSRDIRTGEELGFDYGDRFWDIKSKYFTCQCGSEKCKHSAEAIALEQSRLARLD
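Signal arises when biotinylated H3K9 peptide, once monomethylated, bridges streptavidin donor and antibody-captured acceptor beads. Enzyme at 20 nM was preincubated 15 min with test compounds; peptide 500 nM and SAM 20 uM then reacted for 2 h.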
LMNA splice mod – qHTS Assay for Modulators of Lamin A Splicing; HeLa LMNA splicing GFP/RFP minigene ratio, 48 h; Potency, µM (doses to about 46.1 µM), for inactives: at the highest dose ratio change, negative = inhibition, hits mostly inhibitors; 200,000 compounds, 0.01% hits; active = well fitted inhibition curve with a large enough effect in the signal ratio, with a control signal flat, not every such curve was filed as active; inconclusive = small, poorly fitted or top-dose-only effect, or effect the other way, or a change in a side signal; the % refers to the signal ratio; note: potency is the fitted concentration of half-maximal effect; % is set by controls: 0 for no effect and ±100 for the full control effect
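Read-out is the ratio of GFP to DsRed2 object intensity, acquired by 488 nm laser-scanning cytometry on HeLa lamin A-EGFP minigene reporter cells. Compound incubation 48 hrs at 37 °C in Opti-MEM with 2% FBS; DMSO 0.5% final.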
* = called active by the depositor; ? = inconclusive; . = not tested or not shown; ! = a repeat was not active; [ ] = remark or other dose. Shown are actives, neighbours in structure and some others; about 13% of the full set was active somewhere. Unless noted, calls come from the whole dose curve; as a rule, active = well fitted curve in the direction sought with a large enough effect; inconclusive = small, poorly fitted or top-dose-only effect, or another doubt; inactive = no such curve, though single readings can be large; an effect the other way counts as inactive or inconclusive.

SMILES	miR-21 reporter	JMJD2E inh	ALDH1A1 inh	Sfp PPTase inh	G9a inh	LMNA splice mod
CCOc1cc(C)c(C(C)C)cc1S(=O)(=O)N1CCN(C)CC1	0.8%	4.4%	5.01µM*	-13.6%	5.4%[12.7 µM]	4.2%
CCc1ccc(N2C(=O)c3cc(N4CCOCC4)c([N+](=O)[O-])cc3C2=O)cc1	0.9%	8.1%	11.4%	4.1%	-8.8%[59 µM]	2.2%
O=C(O)c1ccc(N/N=C/c2ccc(-c3ccccc3)cc2)cc1	-34.7%	?	3.0%	-12.9%	44.7µM*	?
COc1ccc(C(=O)CSc2[nH]c(=O)cc(C(F)(F)F)c2C#N)cc1	-38.1%	-10.9%	17.8µM*	-25.4%	-3.1%	.
CC(=O)Oc1cccc(N2C(=O)c3ccc(C(=O)O)cc3C2=O)c1	-2.1%	-2.5%	-7.4%	22.2%	1.8%[59 µM]	-0.6%
CCOC(=O)CSc1ccc(S(=O)(=O)N(CC)CC)cc1[N+](=O)[O-]	-0.7%	-8.1%	-14.8%	2.1%	44.7µM*	.
CCOc1cc(N2CCOCC2)c(OCC)cc1NC(=O)Cc1cccc2ccccc12	-5.9%	-2.0%	-5.0%	-28.6%	3.55µM*	0.5%
COCCNC(=S)N(CCc1c(C)[nH]c2ccc(F)cc12)Cc1cccs1	?	-11.7%	?	17.3%	?	0.5%[9.22 µM]
Cn1c(-c2sc3ccccc3c2Cl)n[nH]c1=S	-9.4%	?	?	-17.5%	?	?
Cc1ccc2cc(CN(CC3CCCO3)S(=O)(=O)c3ccccc3)c3nnnn3c2c1 (stereo not given)	-33.7%	-3.6%	7.08µM*	13.8%	-21.7%[59 µM]	4.9%
CC1CCCN(C2=C(NS(=O)(=O)c3ccc(Br)cc3)C(=O)c3ccccc3C2=O)C1 (stereo not given)	-35.0%	.	.	9.9%	?	.
N#Cc1c(-c2ccc(Br)cc2)nc2n(c1=O)CCCS2	-14.4%	-17.2%	35.5µM*	5.6%	5.1%	-0.4%
CCNc1ncc2nc(-c3ccc(F)cc3)c(=O)n(C)c2n1	.	.	?	-1.0%	-10.6%[0.501 µM]	?
COc1ccccc1N1CCN(CCCNc2cc(=O)n(C)c(=O)n2C)CC1	-0.7%	-3.1%	2.8%	10.5%	22.4µM*!	?
O=C1C2CCCN2C(c2ccccc2)N1c1ccc(Cl)cc1 (stereo not given)	21.5%	7.3%	2.7%	6.2%	22.3%[59 µM]	?
COc1ccc2c(c1)cc1c(=O)n(CC(=O)NC3CCCCC3)nc(C)n12	-1.7%	.	.	.	11.8%[59 µM]	.
CCc1ccc(OCC(=O)NN2Cc3ccccc3C2=N)cc1	-1.9%	-8.3%	-2.6%	17.4%	44.7µM*	.
CCOc1cc2c(cc1C=O)OC(C)C2 (stereo not given)	1.0%	?	25.1µM*	15.0%	-6.2%[12.7 µM]	.
O=C(NNc1ncnc2ccccc12)c1cccc(Cl)c1	-61.3%	-12.4%	.	-1.4%	79.4µM*	.
CCC(C)NC(=O)Cn1c(=O)n(-c2ccc(Cl)c(Cl)c2)c(=O)c2c(C)c(C(=O)N(CC)CC)sc21 (stereo not given)	-5.8%	.	.	.	9.4%[59 µM]	3.5%[46 µM]
CN(/N=C/c1ccc(O)cc1O)c1nc(-c2ccccc2)cc(-c2ccccc2)n1	0.9%	-4.5%	10.5%	31.8%	-5.4%[59 µM]	?
CCn1c(-c2cc(-c3ccccc3OC)nc3ccccc23)n[nH]c1=S	2.5%	-4.0%	?	-13.6%	2.82µM*	14.3%
CC(=O)NCCNc1ncncc1-c1ccc(N(C)C)cc1	.	.	?	?	9.2%[0.501 µM]	?
Cc1ccc(NC(=O)c2ccc(-c3cccc(Cl)c3C)o2)cc1	-29.0%	.	.	.	-1.3%[59 µM]	.
O=C(NCCc1ccccc1Cl)c1ccc(Cn2c(=O)c3cccn3c3cccnc32)cc1	-15.1%	.	.	.	?	.
SMILES	miR-21 reporter	JMJD2E inh	ALDH1A1 inh	Sfp PPTase inh	G9a inh	LMNA splice mod
O=C(COc1ccc([N+](=O)[O-])cc1)N/N=C/c1cc([N+](=O)[O-])ccc1N1CCOCC1	-11.1%	1.5%	3.55µM*	5.0%	-22.6%	?
CCCN1C(=O)/C(=C/c2c(N3CCNC(=O)C3CC(=O)OC)nc3c(C)cccn3c2=O)SC1=S (stereo not given)	12.4%	-1.5%	5.01µM*	-22.1%	.	.
Cc1ccc(C(=O)OCC(=O)Nc2nc(-c3ccccc3)cs2)cc1NC(=O)c1ccco1	1.8%	3.0%	?	27.7%	-1.3%	.
COC(=O)C(C)Oc1ccc(-c2nccc(-c3ccccn3)n2)cc1 (stereo not given)	-47.4%	.	.	-23.3%	-10.3%	.
CCC1CSC(Nc2ccc(C(=O)/C=C/c3ccc(Oc4ccccc4)cc3)cc2)=N1 (stereo not given)	-2.2%	-2.6%	-16.0%	-15.8%	?	?
N#CC(c1ccc(Cl)cc1)c1ccc(Cl)nn1 (stereo not given)	5.7%	-0.8%	6.31µM*	-8.3%	28.4%	-11.5%
O=C(NCc1ccc2c(c1)OCO2)c1cc2c(s1)CSC2	-18.3%	-21.0%	?	-8.2%	35.5µM*	3.5%
O=C(Cn1c2ccccc2c(=O)c2ccccc21)N/N=C/c1cc([N+](=O)[O-])ccc1N1CCCCCC1	-0.2%	-14.9%	5.2%	11.2µM*	23.2%[12.7 µM]	7.6%
CS(=O)(=O)c1cccc(C(=O)OCC(=O)Nc2ccc3c(c2)OCO3)c1	.	.	.	.	-35.2%[59 µM]	.
CC(C)c1ccccc1NC(=O)C1CC(=O)N(C2CCCC2)C1 (stereo not given)	-2.0%	.	.	10.1%	4.3%	.
O=C(O)c1ccccc1-c1oc2cc(O)ccc2c(=O)c1Oc1ccccc1	.	?	20µM*	-2.0%	.	.
Cc1ccc(NC(=O)CSc2nccn2C2CCCC2)cc1	-0.9%	.	.	.	-10.7%[59 µM]	0.3%[46 µM]
O=C(COC(=O)COc1ccc(Br)cc1)NCCC1=CCCCC1	-0.1%	5.4%	?	15.2%	22.5%[59 µM]	-7.3%
CCC(N1CCOC1=O)S(=O)(=O)c1ccc(C)cc1 (stereo not given)	-4.7%	3.3%	3.7%	-5.3%	?	-2.4%
Nc1c(C(=O)c2ccc(Cl)cc2)oc2ccccc12	-47.9%	-5.9%	3.0%	7.4%	?	0.0%
